# Laboratory results as given in ChEMBL document CHEMBL3988442, “University of Dundee, Small-Polar-MMV Screening Library” (2021).
# Screen size: about 38,000 compounds; about 1,200 (3.2%) showed an effect of 50% or more. The median lay at about -58%. The full list was thinned out, with strong results kept by preference.
# Test system: Plasmodium falciparum
# Test: Calibr Malaria Delayed Death Assay SOP
# Assay type: functional, organism-based
# Design: scale not given: in the data most compounds retested in dose-response had high values
# Details: concentration 4.99e-06 (unit not given; other assays of the set use mol/L)
row,Structure (SMILES),Percent Effect
1,O=c1cc(Cn2ccnc2)nc2n1CCCN(Cc1cccs1)C2,-55.92%
2,Cc1cnn(CCNCc2nccn2CC(F)(F)F)c1,12.08%
3,COc1ccc(OC)c(-n2nnnc2SCC2CCCN(C)C2)c1 (stereo not given),41.34%
4,O=C(NCc1ccco1)[C@H]1C[C@H]2OCC[C@H]2N(C(=O)c2ccnnc2)C1,-30.68%
5,CN(C)CCO[C@H]1CN(C(=O)c2ccc(C#N)cc2)[C@@H]2COC[C@H]12,-51.41%
6,O=C(O)c1coc(COc2cccc3cnccc23)n1,-75.43%
7,Cc1ccc(CS(=O)(=O)N2Cc3c(CN(C)C)nn(C)c3C2)cc1.O=C(O)C(F)(F)F,28.75%
8,Cc1nc(NCCC23CCCN2CCC3)cc(C2CCCNC2)n1 (stereo not given),-30.47%
9,Cn1c(CN2CCOCC2)cc(=O)c(O)c1CN1CCCC1,-211.8%
10,CCC[C@H]1CN(c2nc(CO)cs2)C[C@@H]1NC(=O)C1(COC)CC1,71.28%
11,COCCO[C@H]1CCN(Cc2cccnc2)[C@H]1Cc1cccnc1.O=C(O)C(F)(F)F.O=C(O)C(F)(F)F.O=C(O)C(F)(F)F,3.1%
12,O=C(NCCc1ccncc1)c1cccc(S(=O)(=O)NC2CCOC2)c1 (stereo not given),-7.029%
13,COc1ccc(CNc2nc(C3CC3)nc3c(C)nn(C)c23)cc1,25.99%
14,COc1ccc(CN2CCN(CCn3ccnc3)CC2)cc1F,-77.09%
15,Cn1ccc(C(=O)NCc2ccccc2CN2CCCCC2)cc1=O,-63.4%
16,CCn1cc(C2=CCN(CCCOc3ccccc3)CC2)cn1,81.92%
17,O=C(O)C(F)(F)F.O=C([C@H]1C[C@H]2OCC[C@H]2N(Cc2ccoc2)C1)N1CCCCO1,-83.93%
18,O=C(O)C(F)(F)F.O=C(c1ccoc1)N1CCOCC2(CCN(C3CCOCC3)C2)C1 (stereo not given),-39.42%
19,c1cnn(CCNCc2cnc(N3CCOCC3)nc2)c1,-160.5%
20,O=C(O)C(F)(F)F.O=C(O)C(F)(F)F.O=C(O)C(F)(F)F.O=C(c1ccncc1)N1CCN(Cc2cccnc2)c2ncccc2C1,-102.4%
21,CC(=O)N1CCC(NC(=O)c2cc(Cl)ccc2O)CC1,-71.2%
22,CN(C)C(CNS(=O)(=O)c1cc(F)ccc1F)c1cccn1C (stereo not given),52.76%

row,Structure (SMILES),Percent Effect
1,Cc1cc2nc(-c3ccccc3)cc(NCC3CCCOC3)n2n1 (stereo not given),20.07%
2,Cc1nc(C(=O)Nc2cccnc2)c(C(C)C)s1,-80.98%
3,CCN1CCCCC1C(=O)N1CCC(OCCOC)CC1 (stereo not given),-112.4%
4,CN(C)[C@H]1COC[C@@H]2CN(Cc3ccc4c(c3)OCO4)C[C@@H]21.O=C(O)C(F)(F)F.O=C(O)C(F)(F)F,25.51%
5,Cc1ncc(CNC(=O)CCc2ccccc2F)c(C2CCCN2C)n1 (stereo not given),-31.11%
6,c1ccc2oc(CCCN3CCc4cncnc4C3)nc2c1,-82.49%
7,COC(=O)CC(C1=Cc2ccccc2OC1)c1oc(C)cc(=O)c1O (stereo not given),-54.1%
8,CN(CC1CCCN1C)c1nccc(C2CCCC2)n1 (stereo not given),7.396%
9,O=C(Nc1ccccc1)[C@H]1C[C@@H]2CN(C(=O)Nc3ccccc3)C[C@H]1O2,18.72%
10,Cc1n[nH]c2ncc(CNC3CCN(Cc4ccccn4)CC3)cc12.Cl,-31.75%
11,COCCN1CCC2(CC1)CC(NCc1cncn1C)c1ccccc12.O=C(O)C(F)(F)F.O=C(O)C(F)(F)F (stereo not given),-24.3%
12,O=C1NCCCCC1NCc1csc(-c2ccsc2)n1 (stereo not given),-129.5%
13,CCC1COCCN1C(=O)NCc1nccn1CCc1ccccc1 (stereo not given),-72.5%
14,CN1CCCc2c1nc1c(c2N)CCC1,-51.79%
15,COCCN1CCC(NCc2cccnc2)C1 (stereo not given),-54.93%
16,O=C(O)C(F)(F)F.c1ccc(NC[C@@H]2CCC[C@@H]3CN(c4ncccn4)C[C@@H]32)nc1,71.6%
17,CC(C)[C@H](N)c1nnc(SCC(=O)Nc2ccc(Br)cc2)o1.Cl,-137.1%
18,CCN1CCN(c2ccc(F)cc2C(C)NCc2cscn2)CC1 (stereo not given),80.23%
19,Cc1ccc(C(=O)N2C[C@H]3CCC[C@@]3(COc3ccccn3)C2)nc1.O=C(O)C(F)(F)F.O=C(O)C(F)(F)F,6.864%
20,O=C(CO)N1C[C@H]2CN(Cc3cccc(F)c3)C(=O)[C@H]2C1,-121.2%
21,Cl.Cl.O=C([C@H]1CCCN1)N1CC2(CCNCC2)c2cc(Cl)ccc21,58.74%
22,COCC1COCCC12CCN(S(=O)(=O)c1ccc(C)cc1)CC2 (stereo not given),-77.98%

row,Structure (SMILES),Percent Effect
1,CCn1cc(CN2CCCC(c3[nH]ncc3-c3ccc(C)cc3)C2)cn1 (stereo not given),60.35%
2,CCN1CCCC(O)(CNCc2ccc3c(c2)OCO3)C1 (stereo not given),14.07%
3,O=C1CC(c2cccs2)c2sc(C(=O)O)c(-c3ccccc3)c2N1 (stereo not given),-70.62%
4,O=C(CN1CCOCC1)Nc1ncc(Br)cc1Br,-123.1%
5,CCn1nnc2c1C(COCCN(C)C)CN(Cc1ccc(C)s1)C2.O=C(O)C(F)(F)F.O=C(O)C(F)(F)F (stereo not given),60.03%
6,Cc1[nH]c(=O)[nH]c(=O)c1CN1CCCC(CCc2ccccc2)C1 (stereo not given),-20.63%
7,CC(=O)NCC(=O)N1CCC(C2CCN(Cc3ccc(Cl)cc3)C2)CC1 (stereo not given),1.574%
8,COc1ccc(C(=O)O)c(OCC(=O)NC(C)c2ccccc2)c1 (stereo not given),-10.57%
9,CC(C)Nc1ncnc2c1CCN(C(=O)c1ccccc1F)CC2.O=C(O)C(F)(F)F,-96.03%
10,CC1(C)CN(C(CNS(N)(=O)=O)c2ccc(Cl)cc2)CCO1 (stereo not given),-0.7806%
11,Cn1ncc(N2CCOC(CCNC(=O)CO)C2)cc1=O (stereo not given),-51.52%
12,CCCc1nc2c(c(C)c(C)n2Cc2ccncc2)c(N)c1CC,59.32%
13,CC(O)CN1CCC(CNCc2cccc(C(F)(F)F)c2)CC1 (stereo not given),82.43%
14,Cc1cccc(CNC(=O)Nc2cc(C(F)(F)F)c[nH]c2=O)n1,-120.3%
15,COc1ccc(C(C)NC(=O)NCCc2ccc(C)nc2)c(OC)c1 (stereo not given),-63.03%
16,CS(=O)(=O)NCC1CCCCN1Cc1cccc(C#N)c1 (stereo not given),-99.98%
17,COc1ccc(Cn2c(Cc3c(C)n[nH]c3C)n[nH]c2=O)cc1,-40.64%
18,O=C(c1cccnc1)N1CCC2(CC1)CCN(Cc1ccccn1)C2=O,-24.21%
19,CC(C)n1ncc2c1NC(=O)CC21C(=O)Nc2c(Cl)cc(Br)cc21 (stereo not given),-58.13%
20,CN1CCN(CCCOc2ccccc2CN2C[C@H]3CC[C@H]2C3)CC1,15.78%
21,Cc1ccc(CC(=O)NCC(Cc2ccc(F)cc2)C(N)=O)cn1 (stereo not given),-64.69%
